Data on 55 compounds can be found in ChEMBL document CHEMBL4513216, “Probing the Open Global Health Chemical Diversity Library for Multistage-Active Starting Points for Next-Generation Antimalarials” (ACS Infect Dis, 2020).

Hit rate of the full screen: of about 69,000 compounds, about 8,600 (12%) showed an effect of 50% or more. The entries come from a sample that favours strong results as a whole.

The assay deals with Plasmodium berghei. Kind of assay: Screen against P. berghei liver stage (PbLuc), transformed with Luciferase, at 10uM. The assay is classed as functional, HepG2. Conditions: tested at 10 uM.
As for `Cn1nc(CN2CCCC2)c2c1CN(C(=O)Nc1cccc(F)c1)CC2`, the INHIBITION is 20.1%.
As for `Cc1cnn(CC2CN(CC(=O)NCc3ccc(C)s3)CCO2)c1` (stereo not given), the figure is 19.4%; as for `Cc1c(Cl)cccc1N1CC(c2nnc(N)s2)CC1=O` (stereo not given), 35.8%.
As for `O=C(NCCSC1CCCC1)c1cnccn1`, the figure is 4.41%; as for `O=C(CC1CC1)NC1CCc2c(ccc(=O)n2CC2CC2)C1` (stereo not given), -5.63%.
Consider `NCCn1nc(C2CCN(Cc3ccc(Cl)c(Cl)c3)C2)c2nccnc21` (stereo not given), for which the INHIBITION is recorded as 71.1%.
For `OCCN1CC2(CCN(CC3CC3)CC2)c2ccccc21` the value was 26%; for `Cc1ccc(CN(C(=O)c2cccc(NC(N)=O)c2)C2CC2)o1`, 17.9%.
For `O=C(CCN1CCOC(Cn2cccn2)C1)NC1CCCCC1` (stereo not given) the value was -107%; for `Cc1cccc(CN2CCCC3(CCN(C4CCSCC4)C3)C2=O)c1` (stereo not given), 39.9%; for `O=C(c1ccccn1)N1C[C@H]2CC[C@@H](C1)N(C(=O)CCc1cccs1)C2`, 21.8%.
For `Fc1cccc(OC2CCN(CCn3cc4ccccc4n3)CC2)c1` the value was 75.2%; for `Cc1cc(-c2cnc(NC3CC3)nc2-c2ccoc2)on1`, 3.91%; for `CCNC(=O)N(C)C(c1ccccc1)c1ccccn1` (stereo not given), -16%.
Turning to `CCNc1ncc(CN2CCOC(Cc3cccc(OC)c3)C2)cn1` (stereo not given), the INHIBITION was 15.2%.
On to `O=C(CCc1nc2cc(Br)cnc2[nH]1)NCc1cccnc1`, for which the INHIBITION was determined as -2.92%.
For `O=C(CCOc1ccccc1)N1CCCC(n2cncn2)C1` (stereo not given) the value was -13.255%.
Turning to `CC(C)Nc1nc2c(c(NC3CC3)n1)CN(C(=O)Cc1ccsc1)CC2`, the INHIBITION was 83.7%.
For `CN1CCN(Cc2cccnc2)C(=O)C12CCN(C1CCOC1)CC2` (stereo not given) the value was 40.3%; for `Cc1nn(C)cc1C(=O)N1CCCC(n2nnc3cc(F)ccc32)C1` (stereo not given), -3.31%.
As for `Cc1noc(C)c1CNC(=O)N1CCC(Cc2cnn(C)c2)C1` (stereo not given), the figure is 20.2%; as for `CC(C)N1CCOCC2(CCCN(C(=O)c3cn(C)cn3)C2)C1` (stereo not given), -27.9%; as for `CN(C)[C@@H]1CCN(C(=O)NC2CCCC2)[C@H]1Cc1ccncc1`, 23.3%.
As for `COC(=O)c1ccc(N2CCN(C(=O)c3cccnc3)C(C)C2)cc1` (stereo not given), the figure is 81.1%; as for `NC(=O)CSCC(=O)NCC1CCCC1`, 50.4%.
Regarding `CC(=O)NCCNC(=O)c1cnc2c(c1)nc(-c1ccccc1Cl)n2C`, the INHIBITION is reported as -76.5%.
As to `Cc1nc(-c2ccsc2)ccc1C(=O)N(C)CC1CC1`, the INHIBITION was found to be 27.7%.
As for `Cc1noc(C2CCCCN2C(=O)NC2CCCC2)n1` (stereo not given), the figure is -43.4%; as for `COc1ccc(C(=O)C2CCCN(CCc3ccccc3)C2)c(OC)c1` (stereo not given), 71.3%.
For `CCN(CC)c1nc2ccsc2c(=O)n1CCC(=O)NCc1cccs1` the value was 30.2%; for `COc1ccc(S(=O)(=O)NCc2cccnc2N(C)C)cc1F`, 58.2%.
For `O=C(CC1[C@H]2CN(Cc3ccc(F)cc3)C[C@@H]12)N1CCCC1` (stereo not given in full) the value was -7.28%; for `Cc1cc(CN(C)S(=O)(=O)N2CCCC2c2ccc(C)o2)no1` (stereo not given), 31.9%.
In the case of `O=C(c1cccc(-c2ccc(F)cc2)c1)N1CCCC(O)(CO)CC1` (stereo not given), the INHIBITION is given as -122%.
For the compound `Cn1ccnc1C(=O)N1CCOC(Cc2ccccc2Cl)C1` (stereo not given), the INHIBITION came out at 41.2%.
As for `CN(C)c1ccc(C(=O)N2CCCC(n3cccn3)C2)nn1` (stereo not given), the INHIBITION is reported as 3.15%.
As for `CCCN1CCC(CC(=O)NCCc2nc(C)cc(C)n2)CC1`, the figure is -37.2%; as for `COc1cc(F)c(-n2cnc(CCNC(C)=O)c2)cc1F`, 4.1%.
For `Cc1ncsc1C(=O)NCCc1cccs1`, the INHIBITION came to -25.667%.
For `Cc1c(C(C)NC(=O)Nc2ccc(F)c(F)c2)cnn1C` (stereo not given) the value was 6.26%; for `CN(C)C(=O)CN1CCc2ncnc(N(C)C)c2CC1`, 3.17%.
For `O=C(NCc1nncn1-c1ccccc1)C1CCCC1` the value was 11.9%.
For `COc1ccc(S(=O)(=O)NC(=O)C(C)OC)c(OC)c1` (stereo not given) the value was 33%.
With `COc1cc(Cl)c(NC(=O)NCCn2cccc2)cc1OC`, the INHIBITION was -102%.
For `O=C(Cc1n[nH]c(-c2cncc(Br)c2)n1)NCc1ccccn1` the value was 22.5%; for `NC(=O)CC1CCCCN1C(=O)c1cccc(C(F)(F)F)c1` (stereo not given), 37.4%; for `O=C(NCCNc1ncccn1)N1CCN(c2nccs2)CC1`, -14.6%.
For `CN(C)CCN(C)C(=O)Cn1cccc2cc(-c3ccc(F)cc3)nc1-2` the value was 26.7%; for `COc1ccc2c(c1)OCC(CNc1cc(N)nc(SC)n1)C2` (stereo not given), 69.8%; for `Cc1noc([C@H]2C[C@H]3CN(C(=O)Cc4ccsc4)CC[C@H]3O2)n1`, -14.1%.
For `c1ccc(Cc2noc(-c3ccc(NCC4COCCO4)nc3)n2)cc1` (stereo not given) the value was 12.02%.
As for `COc1cc(CNc2cnn(C(C)(C)C)c(=O)c2Cl)ccn1`, the INHIBITION is listed as 70.6%.
Turning to `O=C(CCN1CCOCC1)Nc1cccc(CNCc2ccsc2)c1`, the INHIBITION is -1.79%.
For `CCN1CCN(C2CCN(Cc3noc(C)n3)CC2)C1=O` the value was 51.2%; for `Cn1ccnc1CN1C[C@@H]2[C@@H](C1)OCC(=O)N2CC1CCCC1`, 39.8%.
